Bioassay records as filed in PubChem.
USP8 inh = human USP8 deubiquitinase inhibition; P40818; purified USP8, Ub-rhodamine cleavage fluorescence, 30 min; inhibition, % at 20 µM; 47,000 compounds, 4.2% hits; AID 1645853
USP7 inh = blocks human USP7 ubiquitin-rhodamine cleavage. Q93009. purified USP7, Ub-rhodamine cleavage fluorescence. inhibition, % at 20 µM. 47,000 compounds, 0.3% hits. AID 1645854
USP10 inh = human USP10 deubiquitinase inhibition; inhibition, % at 20 µM; AID 1645856; Q14694; purified USP10, Ub-rhodamine fluorescence, 60 min; 47,000 compounds, 1.1% hits
Target sequence (Q14694 whole entry, looked up): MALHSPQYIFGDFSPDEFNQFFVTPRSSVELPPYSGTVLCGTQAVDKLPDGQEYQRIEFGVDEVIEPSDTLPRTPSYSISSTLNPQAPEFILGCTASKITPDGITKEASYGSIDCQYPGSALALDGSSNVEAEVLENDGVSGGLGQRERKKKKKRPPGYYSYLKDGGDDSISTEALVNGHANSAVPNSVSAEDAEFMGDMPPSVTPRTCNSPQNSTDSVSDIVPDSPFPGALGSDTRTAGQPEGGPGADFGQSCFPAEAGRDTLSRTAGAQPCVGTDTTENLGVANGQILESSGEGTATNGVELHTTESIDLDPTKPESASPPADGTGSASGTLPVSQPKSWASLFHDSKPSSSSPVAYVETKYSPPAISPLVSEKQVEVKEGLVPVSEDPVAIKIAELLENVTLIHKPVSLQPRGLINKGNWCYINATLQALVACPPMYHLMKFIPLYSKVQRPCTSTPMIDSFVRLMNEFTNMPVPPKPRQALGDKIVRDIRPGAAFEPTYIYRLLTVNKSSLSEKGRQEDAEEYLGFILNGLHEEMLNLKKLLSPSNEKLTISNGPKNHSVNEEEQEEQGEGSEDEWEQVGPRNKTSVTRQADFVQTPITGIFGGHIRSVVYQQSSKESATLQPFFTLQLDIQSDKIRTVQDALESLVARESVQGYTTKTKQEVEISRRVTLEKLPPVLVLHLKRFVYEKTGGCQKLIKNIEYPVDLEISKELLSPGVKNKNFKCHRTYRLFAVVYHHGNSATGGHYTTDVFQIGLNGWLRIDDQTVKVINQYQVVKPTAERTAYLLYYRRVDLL
UCHL1 block = blocks human UCHL1 ubiquitin-rhodamine cleavage | 47,000 compounds, 0.2% hits | AID 1645859 | purified UCHL1, Ub-rhodamine cleavage fluorescence | inhibition, % at 20 µM
Active calls of the source: *; nt = no result shown. Shown are actives, neighbours in structure and some others; about 5% of the full set was active somewhere. Rule as the data show it: active = inhibition above about 30%; inactive = the rest.

SMILES	USP8 inh	USP7 inh	USP10 inh	UCHL1 block
CNc1nccnc1C1CN(C(=O)c2c(C(C)C)noc2C)CCO1 (centres undefined)	32*	2	0	1
COc1cccc(C2CC(c3ccc(F)cc3)=NC3(CCN(C)CC3)N2)c1O (centres undefined)	41*	-4	-3	-3
CCC1(CC)Oc2ccc(C(=O)CCN(C)C)cc2O1	32*	7	6	2
CN1CCC2(Cc3ccccc3CN(C(=O)Cc3ccc(Cl)cc3)C2)C1 (centres undefined)	21	0	-2	3
CNC(=O)c1cc2c(nc1NC(C)C)CCN(c1ncc(C)cn1)CC2	-194	-25	-5	-1
CN1CCc2cc(C(CNC(=O)C(C)(C)C)N3CCCCC3)ccc21 (centres undefined)	-1	-1	2	-1
COc1ccc(C2c3c(-c4ccccc4O)n[nH]c3C(=O)N2Cc2ccncc2)cc1OC (centres undefined)	14	9	0	3
COc1cccc(CC(=O)N[C@@H](C)c2nc3cc(-c4ccc(F)cc4)ncn3n2)c1	2	-3	0	0
O=C(Cn1cnc(-c2noc(-c3ccncc3)n2)c1)Nc1ccc(F)cc1	2	-4	-5	-3
CCOc1ccc(CNC(=O)CCn2cnc3ccccc3c2=O)cc1	64*	-7	-1	-1
FC(F)(F)c1cccc(Nc2nc(-c3ccccn3)nc3ccccc23)c1	22	13	22	6
COc1ccc(OCc2nc(-c3ccc(N4CCCCCC4)nc3)no2)cc1	44*	0	-5	-5
CCCn1c2ccccc2n2c(C(C)=O)c(-c3ccccc3)nc12	3	8	8	10
CCOC(=O)c1noc2ncnc(Nc3ccc(N4CCC(C)CC4)cc3)c12	50*	-5	1	-4
O=C(OCC(=O)c1cc2ccccc2o1)c1ccc(S(=O)(=O)N2CCc3ccccc3C2)cc1	-25	-2	-5	-14
O=C(NCCCN1CCc2ccccc2C1)c1cc2c(s1)CS(=O)(=O)C2	46*	0	-11	-6
COc1ccc(-c2cc(-c3ccc(F)cc3)[nH]c(=O)c2C#N)cc1	58*	4	40*	-4
COc1ccc(NC(=O)Cn2c(C)cc(=O)n3nc(-c4cccc(C)c4)nc23)cc1	64*	22	47*	1
Cc1ccc(CNC(=O)CCc2nnc3c(=O)n(-c4ccc(C)c(C)c4)ccn23)cc1	41*	8	1	4
COc1ccc2c(=O)c3c(oc2c1)C(=O)N(CCN1CCOCC1)C3c1cccc(F)c1 (centres undefined)	0	1	0	3
CC1CCN(c2ccc3nnc(CCC(=O)NCc4ccco4)n3n2)CC1	8	-9	1	-1
COc1ccc(NC(=O)CNC(=O)c2ccc3nc(-n4cccc4)sc3c2)cc1	82*	-22	28	11
COc1ccc(CNC(=O)c2ccc3c(=O)nc4c(-c5cccc(C)c5)n[nH]n4c3c2)cc1	61*	22	41*	1
O=S(=O)(c1ccccc1Cl)N1CCN(CCOc2ccccc2)CC1	-13	10	4	0
O=C(COc1ccccc1F)N1CCSc2ccc(Cl)cc21	15	-4	8	5
SMILES	USP8 inh	USP7 inh	USP10 inh	UCHL1 block
CCOc1ccc2c(c1)c(=O)c(C(=O)c1ccccc1)cn2CC(=O)Nc1ccc(Cl)cc1	93*	30	47*	6
Cc1ccc(CNS(=O)(=O)c2c[nH]c(-c3nnc(C)o3)c2)cc1	11	4	0	2
CC1Cc2ccccc2N1Cc1cc[nH]c(=O)c1 (centres undefined)	45*	-37	-9	-18
CCc1ccccc1NC(=O)COc1ccc(Nc2ccccc2)cc1	35*	11	13	10
CCc1nc(SCC(=O)c2ccc(F)cc2)c2oc3ccccc3c2n1	-9	1	0	-3
CCn1ccc2c(cc(C(=O)Nc3cccc(OC)c3)n2C)c1=O	0	1	3	1
COCCCn1c(C(=O)NCc2ccccc2)cc2c(=O)n3ccccc3nc21	7	-2	15	0
Cc1ccccc1NC(=O)CNc1ccc(C#N)cc1	9	-3	-5	0
Cc1ccc(-c2ncc(NC(=O)COc3cccc(C)c3)cn2)cc1	30*	3	-5	-5
O=c1c2cnc(N3CCCCC3)nc2ccn1Cc1ccc2c(c1)OCO2	42*	3	-4	0
CSC1SCC2C(=O)N(C)C(C(C)C(C)C)C(=O)OCC(NC(=O)c3cnc4ccccc4n3)C(=O)NC(C)C(=O)N(C)C1C(=O)N(C)C(C(C)C(C)C)C(=O)OCC(NC(=O)c1cnc3ccccc3n1)C(=O)NC(C)C(=O)N2C (centres undefined)	14	18	38*	7
O=C(c1cc(F)cc(F)c1)N1CCCC(c2[nH]nc3nccnc23)C1 (centres undefined)	-35	-2	-3	-1
COc1ccc(-c2nc(SCC(=O)Nc3ccc(C(C)=O)cc3)n[nH]2)cc1	4	-2	2	-1
CC1CCc2c(sc(NC(=O)c3cccc(S(C)(=O)=O)c3)c2C(N)=O)C1 (centres undefined)	75*	12	12	1
O=C(Cn1nc2c3c4c(sc3ncn2c1=O)CCCCC4)Nc1ccc(Cl)cc1F	92*	22	15	6
COc1ccc(CN2CC[C@@H]3[C@H]2C(=O)NC[C@H](CCC(=O)N2CCOCC2)N3C)cc1	7	-1	0	2
CC1=CC2=NC(=O)/C(=C\c3cn(CCOc4ccccc4)c4ccccc34)C(=N)N2O1	-20	-33	-1	-47
COc1ccc(-c2cn3ccc4cc(OC)c(OC)cc4c3c2-c2ccc(OC)c(OC)c2)cc1	31*	0	-2	-2
COc1cccc(NC(=O)C(C)OC(=O)c2ccc(NS(=O)(=O)c3ccc(F)c(F)c3)cc2)c1 (centres undefined)	-6	6	12	1
COc1ccc(Sc2ccc(NC(=O)c3c(F)cccc3F)cc2C#N)cc1	11	-4	9	7
Cc1cc(C)c(NC(=O)Cc2sc(Nc3ccc(C)c(C)c3)nc2O)c(C)c1	67*	12	35*	-1
O=C(/C=C/c1ccc(F)cc1)N1CCc2ccccc2C1	88*	-3	1	2
Cc1ccc(NC(=O)Cn2c(=O)n(CC(=O)NCc3ccco3)c(=O)c3ccccc32)cc1C	22	-2	21	-7
CC1CC(C)CN(c2ncc3c(n2)CC(c2cccs2)CC3=O)C1 (centres undefined)	9	-12	1	0
CCc1ccc(NC(=O)CCc2nc3cccnc3n2Cc2ccccc2)cc1	35*	6	11	4
CCN1CCN(c2cc(C)c3cc(NC(=O)c4ccco4)ccc3n2)CC1	48*	2	-3	4
Cc1ccc(-c2ncc(C(=O)NC(C)c3ccccn3)c(-c3ccncc3)n2)cc1 (centres undefined)	6	-13	-3	-16
